Only some compounds are listed: those with a hit (about 12% of all), similar ones and a draw of the others.
G9a inh = qHTS Assay for Inhibitors of Histone Lysine Methyltransferase G9a | Potency, µM (doses to about 102 µM), for the others: at the highest dose activity, negative = inhibition, actives largely listed as inhibitors | Histone-lysine N-methyltransferase EHMT2 (Homo sapiens), Q96KQ7 | G9a H3K9 monomethylation, AlphaScreen, 2 h | AID 504332, 2011 | 350,000 tested, 8.8% active; also: % is scaled to controls: 0 for no effect and ±100 for the full control effect; nearly all actives have a fitted effect of over 75% in size
Target sequence (Q96KQ7 913-1193 limits assumed): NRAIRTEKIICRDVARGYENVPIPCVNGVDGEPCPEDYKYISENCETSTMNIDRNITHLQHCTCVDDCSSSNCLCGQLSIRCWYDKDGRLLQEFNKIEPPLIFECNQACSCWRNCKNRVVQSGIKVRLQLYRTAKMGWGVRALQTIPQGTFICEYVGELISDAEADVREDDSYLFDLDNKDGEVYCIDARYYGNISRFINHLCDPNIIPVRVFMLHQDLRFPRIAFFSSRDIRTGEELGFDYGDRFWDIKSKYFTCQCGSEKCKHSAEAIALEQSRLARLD
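Enzyme 20 nM + cpd, 15 min RT; add b-H3K9 pep 500 nM / SAM 20 uM; 2 h RT; anti-H3K9me1 Ab 0.5 ug/mL + SA donor / anti-rabbit acceptor beads 20 ug/mL each, 10 min; AlphaScreen read.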
Sfp inh = qHTS Assay for Inhibitors of Bacillus subtilis Sfp phosphopantetheinyl transferase (PPTase) | 4'-phosphopantetheinyl transferase ffp (Bacillus subtilis), Q9F4F7 | Biochemical Sfp PPTase activity, qHTS | Potency, µM, for inactives: largest response in the series, negative = inhibition, most hits filed as inhibitors | 310,000 tested, 3.5% active | AID 1490, 2009;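 also: the enzyme is Sfp with the accession as filed and its product quenches rhodamine fluorescence; 0% = enzyme reaction without inhibitor and -100% = no enzyme wells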
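Fluorescence-quenching assay: 15 nM Sfp-PPTase preincubated 15 min at room temperature with compound, then 5 uM rhodamine-CoA and 12.5 uM BHQ-2-labelled YbbR peptide added. Fluorescence (ex 525/em 598 nm) read at start and after 30 min; difference gives rate.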
HP1b binding inh = HTS for Inhibitors of HP1-beta Chromodomain Interactions with Methylated Histone Tails; AlphaScreen HP1-beta / biotin-H3K9me3 peptide binding; 390,000 tested, 0.56% active; Potency, µM (titrated, usually from 114 µM), for inactives: at the highest dose activity change, negative = inhibition, actives largely listed as inhibitors; Chromobox protein homolog 1 (Homo sapiens), P83916; also: nearly all actives have a fitted effect of over 70% in size
Target sequence (P83916 whole entry, looked up): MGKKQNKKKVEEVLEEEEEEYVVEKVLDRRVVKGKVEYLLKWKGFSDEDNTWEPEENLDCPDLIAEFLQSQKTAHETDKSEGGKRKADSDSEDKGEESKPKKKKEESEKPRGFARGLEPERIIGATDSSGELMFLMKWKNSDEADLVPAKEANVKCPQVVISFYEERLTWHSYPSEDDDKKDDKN
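Compound inhibition of the preformed complex between 50 nM HP1-beta and 50 nM biotinylated H3K9me3 peptide was read by AlphaScreen. Buffer was PBS pH 7.4 with 0.01% Tween-20. Incubations ran 30 min at room temperature, with 10 ug/mL donor/acceptor beads.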
JMJD2A Tudor = qHTS Assay for Inhibitors of JMJD2A-Tudor Domain; AlphaScreen JMJD2A-Tudor / H3K4me3 peptide binding; Potency, µM (series often up to 114 µM), for the others: top-dose activity change, negative = inhibition, actives largely listed as inhibitors; 390,000 tested, 4.4% active; also: % is scaled to controls: 0 for no effect and ±100 for the full control effect; nearly all actives have a fitted effect of over 50% in size
BAZ2B block = qHTS Assay for Inhibitors of BAZ2B | Potency, µM (top dose mostly 114 µM), inactives show at the highest dose activity change, negative = inhibition, usual class: inhibitors | 360,000 tested, 4.4% active | AID 504333, 2011 | AlphaScreen BAZ2B-H3K14Ac peptide displacement; also: % is scaled to controls: 0 for no effect and ±100 for the full control effect; nearly all actives have a fitted effect of over 60% in size
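In this displacement format the biotinylated H3(5-23) peptide acetylated at Lys14 serves as ligand at 50 nM, with BAZ2B at 50 nM in PBS pH 7.4 containing 0.01% Tween-20. Donor and acceptor beads are 10 ug/mL final.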
PLK1 PBD block = qHTS for Inhibitors of PLK1-PDB (polo-like kinase 1 - polo-box domain): Primary Screen. Plk1 PBD binding of FITC phosphopeptide, fluorescence polarization. Potency, µM, for inactives: max response, negative = inhibition, actives largely listed as inhibitors. 360,000 tested, 2.8% active. Serine/threonine-protein kinase PLK1 (Homo sapiens), P53350; also: series mostly up to about 57 µM; % is scaled to controls: 0 for no effect and ±100 for the full control effect; nearly all actives have a fitted effect of over 65% in size
* marks the source's active call; other numbers are inactive results; ? = inconclusive; . = no result given; ! = not active in a repeat; [ ] = another dose, or the depositor's remark. Calls follow the shape of the dose curve; as a rule, active = well fitted curve in the direction sought with a large enough effect; inconclusive = small, poorly fitted or top-dose-only effect, or another doubt; inactive = no such curve, though single readings can be large; an effect the other way counts as inactive or inconclusive. Potency is read from the fitted curve at half-maximal effect.

SMILES	G9a inh	Sfp inh	HP1b binding inh	JMJD2A Tudor	BAZ2B block	PLK1 PBD block
O=C(N/N=C/c1ccccn1)c1ccccc1	?	?	14%	?	-4%	-6%
NC(=O)C1c2ccccc2CCc2ccccc21	1%[12.7 µM]	0%	.	.	.	.
CN(C)c1ccc(C(=S)N2CCOCC2)cc1	3%[59 µM]	1%	23%	1%	.	-4%
Cc1csc(NC(=O)CSc2nc3ccccc3c3c2CCCC3)n1	28µM*	-8%	-9%	-31%	-11%	0%
CC(C)=CCC/C(C)=C/CO/N=C1/C[C@@H](O)[C@@H](O)[C@@H]2[C@@H]3C(=O)N(C(C)(C)C)C(=O)[C@H]3CC[C@@H]12	.	9%	.	.	.	.
OC[C@@H]1CN(Cc2ccc(-c3ccccc3)cc2)C[C@H](n2cnc3c(NC4CCC4)ncnc32)O1	.	.	.	.	.	-11%
O=C(C1=C(O)C(=O)N(CC2CCCO2)C1c1cccc(O)c1)c1ccco1 (stereo not drawn)	45µM*	4%	16%	-3%	-1%	1%
Cc1c2cnn(CC(=O)N3CCN(c4ccccc4)CC3)c(=O)c2c(C)n1Cc1ccc(F)cc1	6%[59 µM]	.	-4%	-17%	-5%	.
CCc1ccc(NC(=O)CN2C(=O)CCSc3ccccc32)cc1	4%[59 µM]	.	29%	1%	-1%	.
CC(Oc1ccc(F)cc1)C(=O)Nc1nc(-c2ccccn2)cs1 (stereo not drawn)	?	.	7%	35µM*	45µM*	-11%
COC(=O)[C@H](C)N(Cc1ccc(Cl)c(Cl)c1)S(=O)(=O)CCN1CCN(c2ccccc2)CC1	.	.	22%	-36%	.	-2%
COc1ccc(NC(=O)CNC(=O)Cn2ccc3ccccc3c2=O)cc1OC	1%[59 µM]	.	42%	4%	6%	.
CCOc1ccc(C2(C)CC(=O)N(C)C2=O)cc1 (stereo not drawn)	15%	11%	27%	10%	2%	3%
Cc1[nH]c2ccccc2c1N=Nc1ccc(F)cc1	40µM*	20%	?	89µM*	32µM*	-14%
COc1cc(NS(C)(=O)=O)ccc1Nc1c2ccccc2nc2ccccc12	12µM*	-2%	-6%	?	?	3%
O=C(Nc1cc(Cl)ccc1-n1cncn1)c1cccs1	45µM*	.	19%	-13%	7%	-6%
CCN(CC)CCCOC(=O)C1(c2ccccc2)CCCC1	-50%[59 µM]	-18%	13%	1%	-19%	-8%
CC(C)c1ccc(N(CC(=O)NC2CCCC2)C(=O)CCC(=O)Nc2ccccn2)cc1	18%	10%	8%	50µM*	2%	24µM*
O=C(O)CN1C(=O)/C(=C2\C(=O)N(Cc3ccccc3Cl)c3ccccc32)SC1=S	14µM*	-5%	-36%	?	?	27µM*
O=C(CCCOc1ccc(Cl)cc1Cl)Nc1ccccc1C(=O)O	-3%	21%	32%	-13%	-1%	-10%
COc1ccccc1CNC(=O)c1ccc(N2CCCC2)c(NC(=O)NCc2ccccc2)c1	7%[12.7 µM]	.	28%	-6%	-15%	.
C#C[C@]1(OC(C)=O)CC[C@H]2[C@@H]3CCC4=C/C(=N/O)CC[C@@H]4[C@H]3CC[C@@]21CC	-43%[12.7 µM]	79µM*	.	.	.	.
O=C(CC1C(=O)NCCN1Cc1cccc(F)c1)NCCCCCN1CCOCC1 (stereo not drawn)	71µM*	3%	31%	-7%	-11%	-7%
COc1cc(C(O)C(=O)O)ccc1O (stereo not drawn)	11µM*!	7%	39%	1%	-5%	2%
CC(C)N1CCc2c(sc(NC(=S)NC(=O)c3ccccc3)c2C#N)C1	10µM*	40µM*	-19%[57 µM]	?	?	?
SMILES	G9a inh	Sfp inh	HP1b binding inh	JMJD2A Tudor	BAZ2B block	PLK1 PBD block
N#Cc1ccc(C(=O)N2CCCCC2c2cc(C(=O)NCc3ccccc3)no2)cc1 (stereo not drawn)	.	.	.	.	.	-3%
Oc1ccccc1N=Cc1ccc[nH]1	-11%[12.7 µM]	25µM*	31%	-10%	?	-6%
COC(=O)c1ccc(NS(=O)(=O)c2ccc3c(c2)n(C)c(=O)c(=O)n3C)cc1	5%[59 µM]	.	5%	-14%	.	.
COc1ccccc1Nc1c2c(nc3ccc(NC(=O)c4ccc(OC)c(OC)c4)cc13)CCCC2	14µM*	.	-17%	?	?	.
Cc1ccc(NC(=S)Nc2ccc(S(=O)(=O)Nc3ncccn3)cc2)cc1Cl	-36%	2%	.	.	-4%	.
CCCCCCCN1CCC(=O)N([C@H](CO)CC(C)C)CC1	6%	9%	-8%	-19%	0%	-10%
COCCSc1nnc(NC(=O)C2CC(=O)N(c3ccccc3)C2)s1 (stereo not drawn)	-21%	20%	9%	-6%	-14%	-4%
CCOC(=O)c1c(N)sc(C)c1-c1ccccc1	18µM*	35µM*	.	.	.	.
O=C(CCc1ccccc1)NNC(=O)Nc1ccccc1	1%	23%	20%	4%	-6%	-1%
Oc1ccc(NCc2cccs2)cc1	40µM*	?	?	-33%	?	-24%
C=CCNc1nc(C(=O)OCC(=O)Nc2ccccc2C(F)(F)F)cs1	24%[12.7 µM]	.	17%	-4%	?	-3%
Cc1ccc(/C=C/C(=O)OCC(=O)N2CC(=O)Nc3ccccc32)o1	50µM*	-8%	-11%	56µM*	?	27µM*
O=C(O)c1ccc(COc2ccc3ccccc3c2/C=C2/NC(=O)N(Cc3ccc(F)cc3)C2=O)cc1	?	71µM*	?	20µM*	28µM*	?
Cc1ccccc1C(=O)NNC1=NCCC1	2µM*	-6%	-13%	1.6µM*	?	0%
O=C(NCC1CCCO1)c1cc([N+](=O)[O-])ccc1Cl (stereo not drawn)	50µM*	17%	15%	1%	2%	0%
Cc1ccnc(Nc2nc(-c3ccc(O)cc3)cs2)c1	?	4%	-14%	?	?	-12%
COc1ccc(N2C(=O)C(Cl)=C(Nc3c(C)n(C)n(-c4ccccc4)c3=O)C2=O)cc1	8.9µM*	45µM*	17%	?	?	24µM*
COc1ccc(NC(=O)CSc2oc(-c3cccs3)nc2S(=O)(=O)c2ccc(Br)cc2)c(OC)c1	?	.	14%	-18%	-35%	.
COc1ccc(CCNC(=O)CSc2nnc(-c3ccco3)c(-c3ccco3)n2)cc1OC	8.9µM*	20µM*	.	.	45µM*	.
